Tested on: Vero E6 infected with SARS-CoV-2
Experiment: inhibition of SARS-CoV-2 cytopathic effect; higher = more antiviral protection, active = above 15
Conditions: 48 h

Measured: inhibition of SARS-CoV-2 cytopathic effect

Cc1oc(-c2ccccc2)nc1CCC(=O)c1ccc(CC2SC(=O)NC2=O)cc1 (stereo not given) [darglitazone]
inactive: 1 nM 2.44% | 8.33 nM 3.08% | 100 nM -5.6% | 833.33 nM -5.76% | 10000 nM -1.67%

O=C(O)CCC(=O)C(=O)O [2-oxoglutaric-acid]
inactive: 1 nM -3.15% | 8.33 nM -0.14% | 100 nM 1.87% | 833.33 nM 0.16% | 10000 nM -2.21%

Cc1cccc(C)c1NC(=O)[C@@H](C)N [tocainide]
inactive: 1 nM 1.21% | 8.33 nM 0.17% | 100 nM -6.26% | 833.33 nM 1.04% | 10000 nM -4.59%

Cc1cc(C)nc(NS(=O)(=O)c2ccc(N)cc2)n1 [sulfamethazine]
inactive: 1 nM -2.32% | 8.33 nM 0.49% | 100 nM 0.37% | 833.33 nM 0.92% | 10000 nM -1.06%

O=C(NN1C(=O)[C@@H]2[C@@H]3C=C[C@@H]([C@H]4C[C@@H]34)[C@@H]2C1=O)c1ccc(C(F)(F)F)cc1 [tecovirimat]
inactive: 1 nM 1.41% | 8.33 nM 2.44% | 100 nM 2.71% | 833.33 nM 0.04% | 10000 nM -0.46%

COc1ccc(CCNCC(O)COc2cccc(C)c2)cc1OC (stereo not given) [bevantolol]
inactive: 1 nM -3.29% | 8.33 nM -3.57% | 100 nM -4.47% | 833.33 nM -3.25% | 10000 nM -5.37%

CC1COc2c(N3CCN(C)CC3)c(F)cc3c(=O)c(C(=O)O)cn1c23 (stereo not given) [ofloxacin]
inactive: 1 nM 1.97% | 8.33 nM 0.365% | 100 nM 0.065% | 833.33 nM -0.975% | 10000 nM 1.25%

CCN1CCC[C@H]1CNC(=O)c1c(O)c(Cl)cc(Cl)c1OC [raclopride]
inactive: 1 nM -5.41% | 8.33 nM -4.22% | 100 nM -1.29% | 833.33 nM -2.68% | 10000 nM -0.07%

Clc1ccc(C(OCCN2CCCCC2)c2ccccc2)cc1 (stereo not given) [cloperastine]
inactive: 1 nM -0.8% | 8.33 nM -0.73% | 100 nM 0.64% | 833.33 nM -3.95% | 10000 nM -8.21%

CN1CCc2cc(Cl)c(O)cc2[C@@H](c2ccccc2)C1
inactive: 1 nM 10.5% | 8.33 nM 6.47% | 100 nM 7.29% | 833.33 nM 2.11% | 10000 nM -0.78%

CCCOc1ccc2[nH]c(NC(=O)OC)nc2c1 [oxibendazole]
inactive: 1 nM -2.12% | 8.33 nM -0.7% | 100 nM -0.63% | 833.33 nM -2.39% | 10000 nM -0.04%

O=C(Nc1ccc(CN2CCOCC2)cc1)c1ccc(-c2cccc(Cl)c2)o1
inactive: 1 nM 0.42% | 8.33 nM -1.17% | 100 nM 0.17% | 833.33 nM 0.72% | 10000 nM -0.79%

COc1ccc(Nc2ccn(-c3ccccc3)n2)cc1
inactive: 1 nM 2.12% | 8.33 nM 1.12% | 100 nM 3.85% | 833.33 nM 3.51% | 10000 nM 4.1%

CS(=O)(=O)n1cc2c(n1)CN([C@H]1CO[C@H](c3cc(F)ccc3F)[C@@H](N)C1)C2 [omarigliptin]
inactive: 1 nM -0.75% | 8.33 nM 1.81% | 100 nM 0.23% | 833.33 nM 1.96% | 10000 nM 0.42%

COc1ccc(/C=C/C(=O)Nc2ccccc2C(=O)O)cc1OC [tranilast]
inactive: 1 nM -0.23% | 8.33 nM -1.52% | 100 nM -1.22% | 833.33 nM 0.97% | 10000 nM 1.42%

NC1CCN(c2c(F)cc3c(=O)c(C(=O)O)cn(C4CC4)c3c2Cl)C1 (stereo not given) [clinafloxacin]
inactive: 1 nM 2.47% | 8.33 nM 0.61% | 100 nM -1% | 833.33 nM -0.8% | 10000 nM 0.5%

CCOc1cc2ncc(C#N)c(Nc3ccc(OCc4cccc(F)c4)c(Cl)c3)c2cc1NC(=O)/C=C/CN(C)C
inactive: 1 nM -1.73% | 8.33 nM -3.51% | 100 nM -7.95% | 833.33 nM -12% | 10000 nM -22%

OCCN1CCN(CCCN2c3ccccc3Sc3ccc(Cl)cc32)CC1 [perphenazine]
inactive: 1 nM 1.39% | 8.33 nM 1.94% | 100 nM 0.83% | 833.33 nM -2.86% | 10000 nM 2.67%

CC(=O)NCCC(=O)N[C@@H](Cc1c[nH]cn1)C(=O)O [N-acetylcarnosine]
inactive: 1 nM 1.19% | 8.33 nM 1.23% | 100 nM -0.15% | 833.33 nM -2.97% | 10000 nM 4.18%

CC12CCC(CC1=O)C2(C)C (stereo not drawn) [camphor-(+)]
inactive: 1 nM 1.23% | 8.33 nM 0.085% | 100 nM -0.16% | 833.33 nM 1.82% | 10000 nM -0.53%

Cc1ncc(Cl)cc1NCc1ccc(C(=O)N[C@@H](CC2CCCC2)C(=O)NC2CC2)s1
inactive: 1 nM 2.43% | 8.33 nM 0.35% | 100 nM -0.53% | 833.33 nM -0.57% | 10000 nM -2.59%

N=C(N)NC(=N)Nc1ccccc1 [1-phenylbiguanide]
inactive: 1 nM -1.07% | 8.33 nM -0.09% | 100 nM 0.97% | 833.33 nM 1.34% | 10000 nM -1.5%

COc1ccc2[nH]c(C(=O)c3ccccc3)cc2c1
inactive: 1 nM 0.63% | 8.33 nM 1.49% | 100 nM 0.36% | 833.33 nM 0.6% | 10000 nM 0.07%

CCCCCCNC(=O)n1cc(F)c(=O)[nH]c1=O [carmofur]
inactive: 1 nM 2.01% | 8.33 nM 4.18% | 100 nM 2.63% | 833.33 nM 2.67% | 10000 nM 4.01%

CN(C)CCOC(c1ccc(Cl)cc1)c1ccccn1 (stereo not given) [carbinoxamine]
inactive: 1 nM 1.68% | 8.33 nM 1.53% | 100 nM 1.23% | 833.33 nM 1.37% | 10000 nM -1.45%

CC(C)Oc1ccc(-c2nn([C@@H](C)c3oc4ccc(F)cc4c(=O)c3-c3cccc(F)c3)c3ncnc(N)c23)cc1F
inactive: 1 nM 1.54% | 8.33 nM 2.74% | 100 nM 0.14% | 833.33 nM 0.53% | 10000 nM -3.52%

NCC(O)(CS(=O)(=O)O)c1ccc(Cl)cc1 (stereo not given) [2-hydroxysaclofen]
inactive: 1 nM 0.19% | 8.33 nM 1.62% | 100 nM -0.08% | 833.33 nM 3.7% | 10000 nM 0.53%

CCOc1ccccc1-n1c(C(C)N2CCN(C(=O)COc3ccc(Cl)cc3)CC2)nc2ccccc2c1=O (stereo not given) [erastin]
inactive: 1 nM -2.42% | 8.33 nM -0.63% | 100 nM -0.86% | 833.33 nM -2.74% | 10000 nM 7.21%

COc1ccc(-n2[nH]c3c4c(ncc3c2=O)CCCCC4)cc1
inactive: 1 nM 0.69% | 8.33 nM 0.11% | 100 nM -0.83% | 833.33 nM 1.15% | 10000 nM -1.86%

CCN(Cc1ccncc1)C(=O)C(CO)c1ccccc1 (stereo not given) [tropicamide]
inactive: 1 nM 2.76% | 8.33 nM 4.91% | 100 nM 3.33% | 833.33 nM 3.81% | 10000 nM -2.47%

O=S(=O)(O)c1cc(I)c(O)c2ncccc12 [chiniofon]
inactive: 1 nM -0.29% | 8.33 nM -0.47% | 100 nM -0.93% | 833.33 nM 3.44% | 10000 nM -0.39%

Cc1cccc(C)c1NC(=O)CN1CCCCCC1 [pincainide]
inactive: 1 nM -3.17% | 8.33 nM -5.99% | 100 nM -2.63% | 833.33 nM -1.95% | 10000 nM 0.04%

C[C@@H](C1=C(CCN(C)C)Cc2ccccc21)c1ccccn1 (racemic) [dimetindene]
inactive: 1 nM -0.06% | 8.33 nM 0.69% | 100 nM 0.085% | 833.33 nM 1.68% | 10000 nM 1.16%

CC1=CC(=O)c2ccccc2C1=O [menadione]
inactive: 1 nM 1% | 8.33 nM 1.27% | 100 nM -0.28% | 833.33 nM -0.16% | 10000 nM -2.15%

COC(=O)/C=C/C(=O)OCCN1C(=O)CCC1=O [diroximel-fumarate]
inactive: 1 nM -3.18% | 8.33 nM -0.95% | 100 nM -3.4% | 833.33 nM -1.82% | 10000 nM 11.3%

CCn1c(=O)c(-c2ccc(Cl)cc2Cl)cc2cnc(Nc3ccc(N4CCNCC4)c(F)c3)nc21
inactive: 1 nM -1.29% | 8.33 nM -2.53% | 100 nM -1.93% | 833.33 nM -6.85% | 10000 nM -4.65%

CC(C(=O)O)c1cccc(C(=O)c2ccccc2)c1 (stereo not given) [ketoprofen]
inactive: 1 nM -0.91% | 8.33 nM -0.62% | 100 nM -0.91% | 833.33 nM -0.03% | 10000 nM -0.97%

Cc1ccc(S(=O)(=O)n2c(N)nc3ccccc32)cc1
inactive: 1 nM -0.51% | 8.33 nM -0.92% | 100 nM -2.91% | 833.33 nM -2.7% | 10000 nM -0.17%

CN(C)C/C=C/C(=O)Nc1ccc(C(=O)Nc2cccc(Nc3ncc(Cl)c(-c4c[nH]c5ccccc45)n3)c2)cc1
inactive: 1 nM -0.79% | 8.33 nM -1.41% | 100 nM -1.48% | 833.33 nM -2.92% | 10000 nM -8.5%

N[C@@H](Cc1c[nH]c2ccc(O)cc12)C(=O)O [5-hydroxytryptophan]
inactive: 1 nM -0.86% | 8.33 nM 0.52% | 100 nM 1.04% | 833.33 nM 2.16% | 10000 nM 2.55%

C[C@@H](O)[C@H]1C(=O)N2C(C(=O)O)=C(S[C@@H]3CN[C@H](C(=O)N(C)C)C3)[C@H](C)[C@H]12 [meropenem]
inactive: 1 nM 0.11% | 8.33 nM 1.38% | 100 nM 0.18% | 833.33 nM 6.2% | 10000 nM -0.92%
